Source: PubChem BioAssay
RAD54 inh: RAD54 (human) branch migration inhibition | RAD54 Holliday junction branch migration, FAM/BHQ fluorescence | inhibition, % at 10.4 µM | actives 0.14% (n = 360,000);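 active = mean normalized replicate activity at least 40 and at least half of replicates scoring 40 or more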;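 also: inhibitors cause a drop in the FAM fluorescence signal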
Target sequence (Q92698 whole entry, looked up): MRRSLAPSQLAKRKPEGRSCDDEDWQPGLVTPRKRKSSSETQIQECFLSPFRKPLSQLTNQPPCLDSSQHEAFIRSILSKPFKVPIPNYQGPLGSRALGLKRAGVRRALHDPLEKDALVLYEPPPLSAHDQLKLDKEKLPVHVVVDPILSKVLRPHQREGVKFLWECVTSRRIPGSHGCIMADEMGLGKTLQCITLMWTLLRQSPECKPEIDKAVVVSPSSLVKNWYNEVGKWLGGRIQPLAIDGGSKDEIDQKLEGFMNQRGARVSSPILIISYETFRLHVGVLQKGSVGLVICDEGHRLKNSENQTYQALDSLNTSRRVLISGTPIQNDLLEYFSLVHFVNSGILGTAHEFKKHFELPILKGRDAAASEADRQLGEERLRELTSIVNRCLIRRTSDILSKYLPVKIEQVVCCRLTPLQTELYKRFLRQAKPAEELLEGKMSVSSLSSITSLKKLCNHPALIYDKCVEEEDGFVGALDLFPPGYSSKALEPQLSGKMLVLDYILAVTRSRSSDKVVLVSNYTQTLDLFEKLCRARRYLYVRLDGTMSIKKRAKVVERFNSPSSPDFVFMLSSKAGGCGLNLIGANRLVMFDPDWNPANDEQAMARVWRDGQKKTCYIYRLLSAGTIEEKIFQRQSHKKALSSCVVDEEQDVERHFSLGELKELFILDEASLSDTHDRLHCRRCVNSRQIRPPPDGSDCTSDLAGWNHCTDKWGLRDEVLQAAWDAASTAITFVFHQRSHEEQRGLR
dFosB act: mouse delta FosB homodimer activation. purified delta FosB, TAMRA-CDK5 oligo fluorescence polarization; percent of positive-control signal above neutral wells. activation, % at 25 µM. actives 0.99% (n = 340,000);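 active = mean activation above about 17%, with every replicate also reaching it, limit read from the data, passing the limit was not always enough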
Glyco luc inh: blocks N-linked glycosylation in D54 reporter cells | D54 ERlucT glycosylation luciferase reporter, 24 h; percent of 100 nM tunicamycin response | reporter increase, % at 12.5 µM | actives 0.23% (n = 360,000) | AID 588692;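 active = mean luciferase reporter signal, scaled so untreated is 0 and the glycosylation-blocking control 100, at or above a set limit in every replicate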;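 also: luciferase carries N-glycosylation sites so blocking glycosylation raises the light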
RAD52 inh: blocks human RAD52 DNA annealing. recombinant RAD52 DNA annealing, FRET fluorescence. inhibition, % at 18.7 µM. actives 0.46% (n = 360,000). AID 651710;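 active = every replicate showing at least 50% inhibition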
PvdQ acylase: blocks Pseudomonas aeruginosa PvdQ acylase activity. purified PvdQ acylase, fluorescence plate reader. inhibition, % at 10 µM. actives 0.063% (n = 340,000). AID 488965; in the data active = inhibition above about 30%, passing the limit was not always enough
CFTR F508del cor: CFTR F508del correction in bronchial cells; CFBE cells, YFP halide quenching; stimulated with forskolin plus potentiator P3; % fluorescence drop versus neutral controls; activity (quench increase), % at 7.58 µM; actives 0.36% (n = 350,000);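 active = mean added fluorescence quench of at least 8% versus neutral control, with both replicates also reaching 8%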;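 also: cells transiently co-express mutant CFTR-F508del with the halide-sensitive YFP; corrector assay measuring rescue of mutant channel to the surface after 24 h compound exposure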
Numbers stand for hits; 0 = inactive; ? = inconclusive; - = not tested or not shown; ! = not confirmed by another sample. Only some compounds are listed: those with a hit (about 1.5% of all), similar ones and a draw of the others.

SMILES	RAD54 inh	dFosB act	Glyco luc inh	RAD52 inh	PvdQ acylase	CFTR F508del cor
COc1ccc(NS(=O)(=O)c2cccc(C(=O)N/N=C/c3cccs3)c2)cc1	0	0	0	0	0	0
COc1ccccc1C(C#N)c1cccc(Cl)n1 (stereo unspecified)	0	0	0	0	116	0
c1csc(C2Nc3cccc4cccc(c34)N2)c1	0	36	0	-	0	-
C[C@@H]1CN([C@H](C)CO)C(=O)c2cc(NC(=O)Cc3ccccc3)ccc2O[C@@H]1CN(C)S(C)(=O)=O	0	-	-	0	-	8.0
COc1ccc2c(c1)C(=O)N1[C@H]3c4cc(Br)ccc4OC[C@@H]3[C@H](c3ccccc3)[C@]1(C)C(=O)N2	0	0	37	-	0	-
COc1cccc(C(=O)NC2CC3CCCC(C2)N3CC(=O)Nc2ccccc2C(F)(F)F)c1 (stereo unspecified)	0	0	0	0	0	0
COc1cc(/C=C2/NC(=O)NC2=O)ccc1OCC(=O)Nc1ccc(F)cc1	0	0	0	0	0	0
CCC(=O)N1CC2(CCN(Cc3ccc(Cl)cc3)CC2)c2c(n(C)c3cc(OC)ccc23)[C@H]1CO	-	-	-	0	-	13.5
Cc1ccc(S(=O)(=O)Nc2ccc3c(c2)C(=O)N([C@@H](C)CO)C[C@@H](C)[C@H](CN(C)S(=O)(=O)c2cn(C)cn2)O3)cc1	0	-	-	0	-	0
CC(C)NC(=O)N(C)C[C@H]1Oc2ccc(NC(=O)Cc3ccccc3)cc2C(=O)N([C@@H](C)CO)C[C@@H]1C	0	-	-	0	-	0
Cc1sc(NC(=S)NC(=O)CCc2ccccc2)c(C(N)=O)c1C	-	0	0	0	0	12.2
O=C(Cc1nnc(NC(=O)c2ccccc2)s1)N/N=C/c1cccc(O)c1	0	0	0	0	0	0
CO[C@@H]1CN(C)C(=O)c2ccc(NC(=O)c3ccccn3)cc2OC[C@@H](C)N(C(=O)Nc2ccccc2Cl)C[C@H]1C	-	-	-	-	-	0
O=C(C[C@@H]1C=C[C@@H](NS(=O)(=O)c2ccc(F)cc2)[C@H](CO)O1)NCCN1CCCCC1	0	-	-	0	-	0
CC(/C=C/c1ccc2c(c1)OCO2)=N\NC(=O)COc1ccccc1C	0	0	0	-	0	-
Brc1ccc(C2=Nn3c(nnc3-c3n[nH]c4c3CCC4)SC2)cc1	0	0	41.9	-	0	-
C[C@H]1CN([C@@H](C)CO)C(=O)c2cc(-c3ccc(C#N)cc3)cnc2O[C@@H]1CN(C)C(=O)c1ccccc1	0	-	-	0	-	0
COc1cccc(N2CC(O)=C(c3nc4ccccc4c(=O)[nH]3)C2=N)c1	0	0	36	-	0	-
COc1ccc2[nH]c3c(=O)n(CCCC(=O)NC4CCCCC4C)c(=S)[nH]c3c2c1 (stereo unspecified)	0	52	0	0	0	0
C[C@@H]1CCCCO[C@@H](CN(C)Cc2ccc(C(F)(F)F)cc2)[C@H](C)CN([C@H](C)CO)C(=O)c2cc(NS(=O)(=O)c3ccccc3)ccc2O1	0	-	-	0	-	0
Cc1ccccc1NC(=O)Cc1nc(COC(=O)c2cc(Br)ccc2O)cs1	0	?	0	0	0	0
C[C@H](CO)N1C[C@H](C)[C@H](CN(C)S(=O)(=O)c2ccc(F)cc2)OCCCC[C@H](C)Oc2ccc(NC(=O)C3CCCCC3)cc2C1=O	0	-	-	0	-	0
Cn1c(=O)c(N)c2c3c(c(Br)ccc31)C(=O)c1ccccc1-2	0	0	0	0	0	11
CC(C)CC[n+]1ccn(-c2nc3ccccc3nc2[N-]S(=O)(=O)c2ccccc2)c1	0	0	0	-	0	-
COc1ccc(NC(=O)CN2C(=O)NC3(CCCCCCC3)C2=O)cc1	0	0	0	0	0	0
SMILES	RAD54 inh	dFosB act	Glyco luc inh	RAD52 inh	PvdQ acylase	CFTR F508del cor
COc1ccc(CN(C)C[C@@H]2Oc3ccc(NC(=O)Nc4ccc5c(c4)OCO5)cc3C(=O)N([C@H](C)CO)C[C@H]2C)cc1	66.8	-	-	0	-	0
O=C(CSc1nnc(-c2ccc(Br)cc2)o1)Nc1cccc(C(=O)O)c1	0	0	0	0	0	0
COc1ccc(/C=C2\SC(=O)N(CCNC(=O)C3=COCCO3)C2=O)cc1	0	0	?	0	0	8.0
CN1/C(=C\C(=O)CSc2cccc[n+]2[O-])C(C)(C)c2ccccc21	-	0	0	0	0	0
CSc1ccc(Cn2nnc(C(=O)Nc3ccc(C)c(C)c3)c2N)cc1	0	0	0	0	0	0
O=C(CCNC(=O)c1ccco1)Nc1nc(-c2ccccc2)cs1	0	-	0	0	-	8.8
NC(=O)CC(NC(=O)c1ccc(Br)cc1)c1ccc(N2CCCCCCC2)c([N+](=O)[O-])c1 (stereo unspecified)	0	0	43	0	0	0
O=S(=O)(c1ccccc1)N1C[C@@H]2N[C@H](C1)C2c1ccc(-c2ccc(F)cc2)cc1 (stereo partly specified)	-	-	-	65.9!	-	0
COc1ccc2[nH]c(C(=O)N/N=C/c3ccc(OC)c(O)c3)cc2c1	-	0	0	0	0	11
C[C@@H]1CCCCO[C@@H](CN(C)Cc2ccc3c(c2)OCO3)[C@@H](C)CN([C@@H](C)CO)C(=O)c2cc(NS(=O)(=O)c3ccc(Cl)cc3)ccc2O1	0	-	-	58!	-	0
C[C@H](CO)N1C[C@H](C)[C@H](CN(C)Cc2ccc(C(=O)O)cc2)OCCCC[C@H](C)Oc2ccc(NC(=O)Nc3ccccc3)cc2C1=O	0	-	-	0	-	0
COc1ccc(C2C3=C(COC3=O)Oc3cc4c(cc32)OCO4)cc1OC (stereo unspecified)	-	0	0	0	0	9.6
COc1ccc(S(=O)(=O)N2CCN(C(=O)c3cc(-c4ccccc4OC)n[nH]3)CC2)cc1	0	0	0	0	0	0
NCCCC[C@@H]1NC(=O)c2cc([N+](=O)[O-])cc(F)c2NCCCC[C@@H](C(N)=O)NC(=O)CNC1=O	0	0	0	0	0	0
C[C@@H]1CN([C@@H](C)CO)S(=O)(=O)c2ccc(C#CC3CCCC3)cc2O[C@@H]1CN(C)C(=O)C1CC1	0	-	-	0	-	0
O=c1cc(-c2ccccc2)oc2cc(O)ccc12	0	0	0	0	0	0
CN(C)CC#Cc1ccc([C@H]2[C@@H](CO)N3CCCCN(CC4CC4)C[C@H]23)cc1	0	-	-	67	-	0
CCOc1ccc(NC(=O)Cn2nnc(C(=O)NCCc3ccc(OC)c(OC)c3)c2N)cc1	-	32	0	-	0	-
Cn1nccc1C(=O)N/N=C/c1c(O)ccc2ccccc12	0	0	0	0	0	11.2
C=CC[C@]1(C(=O)OC)N=C(c2ccc(OCCCO)cc2)O[C@H]1c1ccccc1	0	-	-	0	-	0
COc1ccc(/C=C2\SC(=S)N(CCCC(=O)NNC(=O)c3ccccc3O)C2=O)cc1	-	45	0	0	0	0
C[C@@H]1CN([C@H](C)CO)C(=O)CCCn2nncc2CO[C@@H]1CN(C)C(=O)Nc1cccc(C(F)(F)F)c1	0	-	-	0	-	0
CCCC(=O)NC(c1ccc(N(C)C)cc1)c1ccc2cccnc2c1O (stereo unspecified)	0	0	0	0	0	9.8
COc1cc(NC(=O)c2csc(N)n2)cc(C(=O)Nc2cccc(C(F)(F)F)c2)c1	0	0	0	0	0	8.0!
COc1ccc2c(c1)OC[C@H]1[C@H]2N2C(=O)c3ccc(C)cc3NC(=O)[C@@]2(C)[C@H]1c1ccccc1	0	0	48	-	0	0
CC=Cc1ccc2n(c1=O)C[C@@H]1[C@@H](CO)[C@H](C(=O)NCC)[C@H]2N1S(=O)(=O)c1cn(C)cn1 (mixture of isomers)	0	-	-	0	-	0
CC(C)NC(=O)N(C)C[C@@H]1Oc2ncc(C#CC3CC3)cc2C(=O)N([C@H](C)CO)C[C@@H]1C	0	-	-	0	-	0
